# Results reported in article PMC5540273 (PLoS ONE, 2017).
# Several values for one entry are separate records, joined by “and”; a condition that tells them apart may be missing. Equal values may be shown once. Read-outs that look alike come from different tables or passages of the source.
# Experiments:
# CHEK2 = settings: concentration: 1 μM, replicates: in singlicate; n = 1
# CIT = settings: n = 1
# CLK1 = settings: n = 1
# CLK2 = settings: concentration: 1 μM, replicates: in singlicate; n = 1
# CLK3 = settings: n = 1
# CLK4 = settings: n = 1
# CSF1R-autoinhibited = settings: concentration: 1 μM, replicates: in singlicate; n = 1
# CSF1R = settings: n = 1
# CSK = settings: n = 1
# CSNK1A1L = settings: n = 1
# CSNK1A1 = settings: concentration: 1 μM, replicates: in singlicate; n = 1
# CSNK1D = settings: n = 1
# CSNK1E = settings: n = 1
# CSNK1G1 = settings: n = 1
# CSNK1G2 = settings: concentration: 1 μM, replicates: in singlicate; n = 1
# CSNK1G3 = settings: n = 1
# CSNK2A1 = settings: n = 1
# CSNK2A2 = settings: n = 1
# CTK = test system: T1, CTK; settings: concentration: 1 μM, replicates: in singlicate; n = 1
# T1 construct: gene MATK
# DAPK1 = settings: n = 1
# [1] = concentration: 1 μM,replicates: in singlicate, 1 µM
# [2] = concentration: 1 μM, replicates: in singlicate
# 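Also: KINOMEscan kinase panel screen.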
compound,measurement,setting,value
CSc1nn2c(=O)cc(N3CCOCC3)nc2n1Cc1cccc(C(F)(F)F)c1C [GSK2363608],%Inh,CHEK2,0%
same,%Inh,CIT; [1],23% and 2%
same,%Inh,CLK1; [1],43% and 31%
same,%Inh,CLK2,0%
same,%Inh,CLK3; [1],0% and 6%
same,%Inh,CLK4; [1],17% and 0%
same,%Inh,CSF1R-autoinhibited,0%
same,%Inh,CSF1R; [1],23% and 9%
same,%Inh,CSK; [1],11% and 0%
same,%Inh,CSNK1A1L; [1],8% and 7%
same,%Inh,CSNK1A1,0%
same,%Inh,CSNK1D; [1],27% and 8%
same,%Inh,CSNK1E; [1],25% and 19%
same,%Inh,CSNK1G1; [1],100% and 4%
same,%Inh,CSNK1G2,0%
same,%Inh,CSNK1G3; [1],41% and 20%
same,%Inh,CSNK2A1; [1],7% and 0%
same,%Inh,CSNK2A2; [1],7% and 0%
same,%Inh,CTK,0%
same,%Inh,DAPK1; [1],3% and 0%
CC(C)(C)c1ccc(C(=O)Nc2cn3cc(-c4cccnc4)ccc3n2)cc1,%Inh,CHEK2,6%
same,%Inh,CIT; [2],28%
same,%Inh,CLK1; [2],84%
same,%Inh,CLK2,41%
same,%Inh,CLK3; [2],32%
same,%Inh,CLK4; [2],74%
same,%Inh,CSF1R-autoinhibited,10%
same,%Inh,CSF1R; [2],30%
same,%Inh,CSK; [2],13%
same,%Inh,CSNK1A1L; [2],15%
same,%Inh,CSNK1A1,41%
same,%Inh,CSNK1D; [2],78%
same,%Inh,CSNK1E; [2],92.4%
same,%Inh,CSNK1G1; [2],10%
same,%Inh,CSNK1G2,24%
same,%Inh,CSNK1G3; [2],21%
same,%Inh,CSNK2A1; [2],22%
same,%Inh,CSNK2A2; [2],17%
same,%Inh,CTK,12%
same,%Inh,DAPK1; [2],40%
Clc1cc(Cl)cc(Nc2ccnc(Nc3cc(Cl)cc(Cl)c3)n2)c1 [GSK175726],%Inh,CHEK2,0%
same,%Inh,CIT; [2],22%
same,%Inh,CLK1; [2],17%
same,%Inh,CLK2,36%
same,%Inh,CLK3; [2],22%
same,%Inh,CLK4; [2],38%
same,%Inh,CSF1R-autoinhibited,0%
same,%Inh,CSF1R; [2],3%
same,%Inh,CSK; [2],0%
same,%Inh,CSNK1A1L; [2],0%
same,%Inh,CSNK1A1,0%
same,%Inh,CSNK1D; [2],17%
same,%Inh,CSNK1E; [2],57%
same,%Inh,CSNK1G1; [2],22%
same,%Inh,CSNK1G2,0%
same,%Inh,CSNK1G3; [2],9%
same,%Inh,CSNK2A1; [2],4%
same,%Inh,CSNK2A2; [2],89%
same,%Inh,CTK,0%
same,%Inh,DAPK1; [2],11%
COc1cc2ncn(-c3cc(OCC4CCCO4)c(C(N)=O)s3)c2cc1OC (centres unmarked) [GSK204607],%Inh,CHEK2,20%
same,%Inh,CIT; [2],12%
same,%Inh,CLK1; [2],22%
same,%Inh,CLK2,0%
same,%Inh,CLK3; [2],10%
same,%Inh,CLK4; [2],18%
same,%Inh,CSF1R-autoinhibited,3%
same,%Inh,CSF1R; [2],5%
same,%Inh,CSK; [2],0%
same,%Inh,CSNK1A1L; [2],0%
same,%Inh,CSNK1A1,0%
same,%Inh,CSNK1D; [2],8%
same,%Inh,CSNK1E; [2],17%
same,%Inh,CSNK1G1; [2],1%
same,%Inh,CSNK1G2,0%
same,%Inh,CSNK1G3; [2],26%
same,%Inh,CSNK2A1; [2],8%
same,%Inh,CSNK2A2; [2],9%
same,%Inh,CTK,0%
same,%Inh,DAPK1; [2],29%
COC(=O)c1c(-c2ccccc2)c2cc(OC)ccc2c(=O)n1Cc1ccccc1,%Inh,CHEK2,15%
same,%Inh,CIT; [2],6%
same,%Inh,CLK1; [2],0%
same,%Inh,CLK2,4%
same,%Inh,CLK3; [2],0%
same,%Inh,CLK4; [2],5%
same,%Inh,CSF1R-autoinhibited,20%
same,%Inh,CSF1R; [2],51%
same,%Inh,CSK; [2],0%
same,%Inh,CSNK1A1L; [2],4%
same,%Inh,CSNK1A1,9%
same,%Inh,CSNK1D; [2],0%
same,%Inh,CSNK1E; [2],0%
same,%Inh,CSNK1G1; [2],8%
same,%Inh,CSNK1G2,0%
same,%Inh,CSNK1G3; [2],0%
same,%Inh,CSNK2A1; [2],0%
same,%Inh,CSNK2A2; [2],27%
same,%Inh,CTK,26%
same,%Inh,DAPK1; [2],37%
CCn1c(-c2ccccn2)nc2cnccc21 [SB-736398],%Inh,CHEK2,0%
same,%Inh,CIT; [2],20%
same,%Inh,CLK1; [2],3%
same,%Inh,CLK2,0%
same,%Inh,CLK3; [2],0%
same,%Inh,CLK4; [2],4%
same,%Inh,CSF1R-autoinhibited,4%
same,%Inh,CSF1R; [2],42%
same,%Inh,CSK; [2],0%
same,%Inh,CSNK1A1L; [2],0%
same,%Inh,CSNK1A1,0%
same,%Inh,CSNK1D; [2],0%
same,%Inh,CSNK1E; [2],4%
same,%Inh,CSNK1G1; [2],0%
same,%Inh,CSNK1G2,0%
same,%Inh,CSNK1G3; [2],0%
same,%Inh,CSNK2A1; [2],0%
same,%Inh,CSNK2A2; [2],0%
same,%Inh,CTK,0%
same,%Inh,DAPK1; [2],0%
Cn1cncc1-c1ccc2ncnc(Nc3ccc(OCc4ccccc4)cc3)c2c1 [GW320571],%Inh,CHEK2,0%
same,%Inh,CIT; [2],6%
same,%Inh,CLK1; [2],23%
same,%Inh,CLK2,57%
same,%Inh,CLK3; [2],100%
same,%Inh,CLK4; [2],32%
same,%Inh,CSF1R-autoinhibited,0%
same,%Inh,CSF1R; [2],0%
same,%Inh,CSK; [2],0%
same,%Inh,CSNK1A1L; [2],22%
same,%Inh,CSNK1A1,0%
same,%Inh,CSNK1D; [2],20%
same,%Inh,CSNK1E; [2],99.4%
same,%Inh,CSNK1G1; [2],0%
same,%Inh,CSNK1G2,15%
same,%Inh,CSNK1G3; [2],19%
same,%Inh,CSNK2A1; [2],26%
same,%Inh,CSNK2A2; [2],15%
same,%Inh,CTK,0%
same,%Inh,DAPK1; [2],0%
